Results as given in PubChem BioAssay (NCI).
Compounds without any hit were thinned out: in the full panel of roughly 83,000, 20% have a hit.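 Cells were grown in 96-well plates and exposed to the test compound at a single concentration for 48 hours; results are reported as percent growth, with values below 10 considered active.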 Values without a mark were called inactive. Calls of active or inactive are those of the source.

What was measured:
Test in all cases: NCI-60 one-dose screen, 48 h (100 = growth as untreated, 0 = no growth, -100 = all killed)
Conditions in all cases: 10 µM unless noted
SK-MEL-2 melanoma = system: SK-MEL-2 melanoma
EKVX NSCLC = system: EKVX NSCLC
SN12C renal = system: SN12C renal
UO-31 renal = system: UO-31 renal
TK-10 renal = system: TK-10 renal
ACHN renal = system: ACHN renal
CAKI-1 renal = system: CAKI-1 renal
A498 renal = system: A498 renal
CCRF-CEM leukemia = system: CCRF-CEM leukemia
MOLT-4 leukemia = system: MOLT-4 leukemia
RPMI-8226 leukemia = system: RPMI-8226 leukemia
OVCAR-8 ovarian = system: OVCAR-8 ovarian
OVCAR-5 ovarian = system: OVCAR-5 ovarian
OVCAR-4 ovarian = system: OVCAR-4 ovarian
SK-OV-3 ovarian = system: SK-OV-3 ovarian
IGROV1 ovarian = system: IGROV1 ovarian
OVCAR-3 ovarian = system: OVCAR-3 ovarian
HS 578T breast = system: HS 578T breast
NCI/ADR-RES ovarian = system: NCI/ADR-RES ovarian
SR leukemia = system: SR leukemia

Row | SMILES | growth (SK-MEL-2 melanoma) | growth (EKVX NSCLC) [%] | growth (SN12C renal) | growth (UO-31 renal) | growth (TK-10 renal) | growth (ACHN renal) | growth (CAKI-1 renal) | growth (A498 renal) | growth (CCRF-CEM leukemia) | growth (MOLT-4 leukemia) | growth (RPMI-8226 leukemia) | growth (OVCAR-8 ovarian) [%] | growth (OVCAR-5 ovarian) [%] | growth (OVCAR-4 ovarian) [%] | growth (SK-OV-3 ovarian) | growth (IGROV1 ovarian) | growth (OVCAR-3 ovarian) | growth (HS 578T breast) | growth (NCI/ADR-RES ovarian) | growth (SR leukemia)
1 | O=C(Nc1ccc(Cl)cc1)Nc1ccc(Cl)c(Cl)c1 | 13.3% | 18.8 | 6.47% (active) | 9.73% (active) | 12.5% | -9.93% (active) | -1.31% (active) | 11.4% | 6.06% (active) | 6.56% (active) | -27.6% (active) | 21.2 | 23.9 | 21.8 | 20.2% | 21.5% | -31% (active) | 33% | -18.8% (active) | –
2 | O=C1Nc2c(ccc(Cl)c2Cl)/C1=C/c1ccc([N+](=O)[O-])cc1 | 99.1% | 84.3 | 126% | 79.7% | 103% | 87.8% | 59.6% | 99.4% | 2.94% (active) | 96.3% | 90.1% | 95.1 | – | – | 93.8% | 98.6% | 108% | 100% | 93.9% | 69.7%
3 | O=C1NC(=S)NC(=O)C1=Cc1cccc(C=C2C(=O)NC(=S)NC2=O)c1 | 108% | 99.9 | 95.3% | 91% | 104% | 113% | 93.9% | 93.1% | 99.3% | 102% | 101% | – | 110 | 105 | 110% | 107% | 108% | 103% | 102% | 96.9%
4 | CCOC(=O)c1cnc2c(cnn2CC)c1NN=C(C)C | 40% | 93 | 105% | 68.4% | 87.3% | 84.1% | 100% | 68% | 92% | 81% | – | 98.9 | 80.3 | 96.2 | 98.5% | 9.1% (active) | 104% | 94.5% | 83.3% | 65.9%
5 | c1ccc(-c2nnc(Nc3ccc4c(c3)OCCO4)o2)c(NCc2ccncc2)c1 | 4.04% (active) | 35.4 | 27.5% | 30.2% | 50.9% | 23.4% | 21.1% | 10% | 20.4% | 21.1% | – | 20.2 | 32.2 | 35.5 | -2.96% (active) | 28.5% | -36.9% (active) | 64.4% | 4.75% (active) | 10.9%
6 | CC1=NNC(=O)C1CCC(=O)N/N=C(\C)c1ccc2ccccc2c1 (stereo not given) | 102% | 154 | 102% | 84.8% | 130% | 111% | 107% | 110% | 105% | 88.9% | 107% | 102 | 77.2 | 117 | 126% | 92.6% | 105% | 114% | 94.3% | –
7 | CCN(CC)CCCC(Nc1c2ccc(Cl)cc2nc2ccc(OC)cc12)c1ccc(Cl)cc1 (stereo not given) | -78.7% (active) | 53.1 | 36.3% | 28.2% | -60.4% (active) | -33.7% (active) | -36.9% (active) | 38.2% | -7.24% (active) | -20.9% (active) | -18.6% (active) | – | 33.7 | 20.3 | 64.9% | -15.3% (active) | -17.6% (active) | -47.7% (active) | -13.3% (active) | -32.9% (active)
8 | COc1ccc(C(=O)c2cc3c(N)c(C(=O)Nc4cccc(OC)c4)sc3nc2C)cc1 | 27.9% | 35.3 | 28.1% | 49.3% | 57.1% | 41.2% | 45.8% | -1.41% (active) | 7.12% (active) | 15.8% | 15.2% | 15 | – | 49.5 | 36.5% | 37.6% | 1.93% (active) | 24.6% | – | -2.44% (active)
